# According to PubChem BioAssay (NCATS):
# Records with an inconclusive call do not appear. Calls of active or inactive are those of the source. The call rests on the fitted dose curve; in most records, active means well fitted cell-killing curve with a large enough effect; inconclusive means small, poorly fitted or top-dose-only effect; inactive means flat fitted curve, though single readings scatter.
# Assay: qHTS of pediatric cancer cell lines to identify multiple opportunities for drug repurposing: Primary screen for BT-37 cells (AID 1347094);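 on activity change, negative = cytotoxic: plate controls were DMSO for no effect and bortezomib for full effect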
# Conditions: BT-37 viability, CellTiter-Glo luminescence, 48 h; series mostly up to 57.3 µM; activity change, negative = cytotoxic: at the top concentration
# Source text: Drug repurposing or repositioning has been offered as a strategy for drug development in oncology programs. This approach has special potential for childhood cancers and other rare or orphan diseases, where the expected return on new drug development has been a disincentive to pharmaceuticals. […] In this project we exploit the poly-pharmacology of drugs to discover new indications via phenotypic screening of a panel of 19 well-characterized cell lines derived from solid tumors seen in children and adolescents. The goal is to identify approved drugs with previously unrecognized anticancer properties that has the potential to reveal new mechanisms and biological processes involved in carcinogenesis or drug resistance. We employed a titration-based paradigm (quantitative high-throughput screening or qHTS), where all compounds were tested at multiple concentrations for their effect on cell viability. Concentration-response curves (CRCs) were derived directly from the primary screen, and both potency and efficacy values were used to identify compounds with robust bioactivity profiles. We screened the NIH Chemical Genomics Center (NCGC) Pharmaceutical Collection (NPC) and Mechanism Interrogation Plate (MIPE) small molecule collections of approved and investigational compounds against these cell lines; and measured metabolically active cells after 48 hours of compound treatment as a proxy for cell viability. […] Assay Submitter: Nathalia J. Martinez, National Center for Advancing Translational Sciences, National Institutes of Health, Rockville, MD, USA; email: natalia.martinez@nih.gov Shen, M et al. Quantitative high-throughput phenotypic screening of pediatric cancer cell lines identifies multiple opportunities for drug repurposing. Oncotarget 2017 Dec 19;9(4):4758-4772. PMID 29435139.
# The cells were obtained from University of North Carolina (UNC), Pediatric Preclinical Testing Program (PPT), and Coriell Institute (CI). qHTS cell viability assay: Cells were assayed in growth media at a density of 500-1,000 cells/well. Five microliters of cells were dispensed into 1,536-well, white, solid-bottom, TC-treated plates (Greiner Bio One) using a multidrop dispenser and incubated at 37 degrees C, 5% CO2, under a humidified atmosphere for 5 hours. Twenty-three nanoliters of compounds and controls (neutral control DMSO or positive control bortezomib at final concentration of 2.3 µM) were subsequently transferred by Kalypsys pintool. For primary screens, the MIPE collection was tested at 11-point dilutions (final concentrations range from 0.78 nM to 46 µM) and the NPC collection at 8-point dilutions (final concentrations range from 0.59 nM to 46 µM). Compounds tested in follow-up screens were assayed at 11-point dilutions. Cells were incubated for 48 hours, followed by addition of 3 µL of CellTiter-Glo (Promega). After a 15 min incubation at room temperature, samples were analyzed for luminescence intensity using a ViewLux High-throughput CCD imager equipped with clear filters.
# Potency means the concentration at half of the fitted maximal effect.
SMILES,"activity change, negative = cytotoxic",Potency
OC(CCCN1CCCCC1)(c1ccccc1)c1ccccc1,-18.8% (inactive),
COC(=O)c1cc(S(N)(=O)=O)ccc1OC,9.58% (inactive),
COc1ccc2c(c1)CCCC2=O,19% (inactive),
CC(=O)OCC(=O)[C@@]1(O)[C@H](OC(C)=O)C[C@H]2[C@@H]3CCC4=CC(=O)C=C[C@]4(C)[C@@]3(F)[C@@H](O)C[C@@]21C,9.5% (inactive),
O=C(O)[C@H](O)[C@@H](O)[C@H](O[C@@H]1O[C@H](CO)[C@H](O)[C@H](O)[C@H]1O)[C@H](O)CO,10.4% (inactive),
Clc1ccc2c(c1)Nc1ccccc1S2,-0.753% (inactive),
CCCCCC1Nc2cc(C(F)(F)F)c(S(N)(=O)=O)cc2S(=O)(=O)N1 (stereo not given),-5.45% (inactive),
Oc1ccccc1-c1nnco1,17.7% (inactive),
O=C(O)c1[nH]n(-c2ccc(S(=O)(=O)O)cc2)c(=O)c1N=Nc1ccc(S(=O)(=O)O)cc1,1.37% (inactive),
O=C(O)CCCC[C@@H]1SC[C@@H]2NC(=O)N[C@@H]21,-2.9% (inactive),
CC(C)C(C)(C)C(C)(C)C(C)(C)S,14.5% [at 116 µM] (inactive),
C[C@H]1C[C@H](O)c2ccsc2S1(=O)=O,4.22% (inactive),
C[N+](C)(CCOc1ccccc1)Cc1cccs1,-11.6% (inactive),
Cc1[nH]cnc1-c1ccc(Cl)cc1,-0.726% (inactive),
C[C@@H](O[C@H]1OCCN(Cc2n[nH]c(=O)[nH]2)[C@H]1c1ccc(F)cc1)c1cc(C(F)(F)F)cc(C(F)(F)F)c1,,21.9 µM (active)
COc1cc(C(=O)NC2CCCNC2)cc(OC)c1OC (stereo not given),21.9% (inactive),
O=C(NN1CCCC1)NS(=O)(=O)c1ccc(Cl)cc1,1.89% (inactive),
CCNC(=O)NCCCOc1cccc(CN2CCCCC2)c1,-4.11% (inactive),
CC(C)=CCNc1ncnc2c1ncn2[C@@H]1O[C@H](CO)[C@@H](O)[C@H]1O,,6.17 µM (active)
CCc1cc2cc(OC)c(OC)cc2c(Cc2ccccc2)n1,-10.2% (inactive),

SMILES,"activity change, negative = cytotoxic",Potency
CC(=O)OCC[N+](C)(C)C,5.85% (inactive),
O=C(CO)[C@@H](O)[C@H](O)[C@@H](O)CO,15.3% (inactive),
COc1ccc2c(c1)c(CC(=O)OC/C=C(\C)CC/C=C(\C)CCC=C(C)C)c(C)n2C(=O)c1ccc(Cl)cc1,-0.169% (inactive),
CCOc1ccccc1OCC1CNCCO1 (stereo not given),7% (inactive),
O=C(O)Cc1ccccc1Oc1ccc(Cl)cc1Cl,9.63% (inactive),
O=C(C1CCCCC1)N1CC(=O)N2CCCc3ccccc3C2C1 (stereo not given),6.29% (inactive),
C=CC[N+]1([C@H]2C[C@H]3[C@@H]4CC[C@H]5C[C@H](OC(C)=O)[C@@H](N6CCCCC6)C[C@]5(C)[C@H]4CC[C@]3(C)[C@H]2OC(=O)CC)CCCCC1,4.23% (inactive),
C[C@H]1C[C@@H]2[C@H]([C@@H](O)C[C@@]3(C)[C@H]2CC[C@]3(O)C(=O)CO)[C@@]2(C)C=CC(=O)C=C12,17% (inactive),
O=C(CCCl)NCc1ccccc1,4.54% (inactive),
CC1CN(c2cc3c(cc2F)c(=O)c(C(=O)O)cn3-c2ccc(F)cc2F)CCN1 (stereo not given),1.04% [at 6.03 µM] (inactive),
CCC[C@H](N[C@@H](C)C(=O)N1[C@H](C(=O)O)C[C@@H]2CCCC[C@@H]21)C(=O)OCC,-15% (inactive),
COc1cc(S(N)(=O)=O)cc(C(=O)O)c1OC,3.01% (inactive),
CCCCCCCCCCCCCCCCCCN(C)C,3.1% (inactive),
Nc1c2ccccc2nc2ccccc12,,8.71 µM (active)
NCC[C@H](O)C(=O)N[C@@H]1C[C@H](N)[C@@H](O[C@H]2O[C@H](CN)[C@@H](O)[C@H](O)[C@@H]2O)[C@H](O)[C@@H]1O[C@H]1O[C@H](CO)[C@@H](O)[C@H](N)[C@@H]1O,11.5% [at 0.745 µM] (inactive),
CC(=O)Nc1ccc(S(=O)(=O)Nc2cc(C)on2)cc1,7.77% (inactive),
CC(=O)CC/C=C(\C)CC/C=C(\C)CC/C=C(\C)CCC=C(C)C,3.98% (inactive),
CCc1cccc2c(CCO)c[nH]c12,13.5% (inactive),
CO/N=C(/C(=O)N[C@@H]1C(=O)N2C(C(=O)OCOC(=O)C(C)(C)C)=C(C)CS[C@H]12)c1csc(N)n1,-1.05% (inactive),
O=C(O)[C@@H](O)[C@H](O)[C@H](O)[C@@H](O)C(=O)O,14.2% (inactive),
